In PubChem BioAssay (EPA / NIEHS) one finds outcome and AC50 data, which are given here for 11 compounds.

The nature of assay [1]: BSK_BT_PBMCCytotoxicity: PBMC Cytotoxicity Assessment in the BioMAP Diversity Plus: BT Assay (AID 2284225).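 Note: PBMC viability measured by Alamar Blue dye reduction fluorescence.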 Particulars: primary human B cells with PBMC. The method in brief: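 75,000 cells/well; cpd 1 h → SEB + TSST-1 (20 ng/mL final each) → 90 h → Alamar Blue 6 h → fluor. 546/580 nm. DMSO = neg. control/baseline.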
Read-out in assay [2]: Secreted IgG (sIgG), gene 3500
The assay can be described thus: BSK_BT_sIgG: BioMAP Diversity Plus: BT Assay for Secreted IgG (sIgG) Biomarker Activity (AID 2284226). Particulars: primary human B cells with PBMC. The method in brief: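 Secreted IgG from a human primary B cell–PBMC co-culture was measured by ELISA 24 hours after dosing, with DMSO defining baseline activity.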

Read-out in assay [3]: Tumor necrosis factor (Homo sapiens) (UniProt P01375)
The assay can be described thus: BSK_BT_xTNFa: BioMAP Diversity Plus: BT Assay for Tumor necrosis factor alpha (TNF-alpha) Biomarker Activity (AID 2284230). Particulars: primary human B cells with PBMC. The method in brief:
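Compounds were added to a B cell plus PBMC co-culture, and after 24 h secreted TNF-alpha was quantified with Luminex xMAP technology, with responses fitted upward from the DMSO control.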

Read-out in assay [4]: Vascular cell adhesion molecule 1 (VCAM1), VCAM1 (gene 7412)
The assay can be described thus: BSK_MyoF_VCAM1: BioMAP Diversity Plus: MyoF Assay for Vascular cell adhesion molecule 1 (VCAM1) Biomarker Activity (AID 2284231). Particulars: primary human lung fibroblasts. The method in brief: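 ELISA readout of VCAM-1 on human lung fibroblast cultures 24 hours after dosing, analyzed for signal gain relative to DMSO. Overt cytotoxicity was checked by sulforhodamine B total-protein staining in parallel cultures.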

Read-out in assay [5]: Collagen III, COL3A1 (gene 1281)
The assay can be described thus: BSK_MyoF_CollagenIII: BioMAP Diversity Plus: MyoF Assay for Collagen III Biomarker Activity (AID 2284239). Particulars: primary human lung fibroblasts. The method in brief:
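Collagen III biomarker quantified by ELISA in human lung fibroblast cultures 24 h after dosing. Activity fitted in the positive direction against DMSO as baseline.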

Read-out in assay [6]: Interleukin 17F (IL17F), IL17F (gene 112744)
Nature of the assay: BSK_BT_xIL17F: BioMAP Diversity Plus: BT Assay for Interleukin 17F (IL17F) Biomarker Activity (AID 2284243). Particulars: primary human B cells with PBMC. The method in brief:
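Human B cells co-cultured with PBMC; secreted IL-17F quantified by LumineX xMAP 24 hours after chemical dosing. Activity fitted in the positive direction against DMSO negative control as baseline.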

Read-out in assay [7]: Actin alpha 1 (ACTA1), ACTA1 (gene 58)
The assay can be described thus: BSK_MyoF_ACTA1: BioMAP Diversity Plus: MyoF Assay for Actin alpha 1 (ACTA1) Biomarker Activity (AID 2284244). Particulars: primary human lung fibroblasts. The method in brief: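 Measured by ELISA: alpha-smooth muscle actin in human primary lung fibroblasts 24 h after dosing, with DMSO as baseline and upward signal change as the fitted direction.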

Read-out in assay [8]: Interleukin 2 (IL2), IL2 (gene 3558)
Nature of the assay: BSK_BT_xIL2: BioMAP Diversity Plus: BT Assay for Interleukin 2 (IL2) Biomarker Activity (AID 2284245). Particulars: primary human B cells with PBMC. The method in brief:
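Secreted interleukin-2 from human B cell/PBMC co-cultures, measured 24 h post-dosing by Luminex multiplex immunoassay. Upward-direction curve fitting against DMSO baseline.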

Read-out in assay [9]: Basic fibroblast growth factor (bFGF), FGF2 (gene 2247)
The assay can be described thus: BSK_MyoF_bFGF: BioMAP Diversity Plus: MyoF Assay for Basic fibroblast growth factor (bFGF) Biomarker Activity (AID 2284246). Particulars: primary human lung fibroblasts. The method in brief:
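In this multiplexed cell system, lung fibroblasts (human primary) receive test chemical for 24 h before ELISA detection of bFGF; DMSO defines baseline and the analysis direction is positive.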

Read-out in assay [10]: Plasminogen activator inhibitor-1 (PAI1), SERPINE1 (gene 5054)
The assay can be described thus: BSK_MyoF_PAI1: BioMAP Diversity Plus: MyoF Assay for Plasminogen activator inhibitor-1 (PAI1) Biomarker Activity (AID 2284256).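 For outcome: PAI-1 protein level measured by ELISA in fibroblast cultures; PAI-1 read 24 h after compound addition.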 Particulars: primary human lung fibroblasts. The method in brief: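 Human lung fibroblasts (MyoF system) were exposed to test chemicals for 24 h, then PAI-1 was quantified by ELISA. Activity was fitted in the positive (signal-gain) direction relative to DMSO vehicle as baseline.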

Read-out in assay [11]: Interleukin-8 (IL8), CXCL8 (gene 3576)
Nature of the assay: BSK_MyoF_IL8: BioMAP Diversity Plus: MyoF Assay for Interleukin-8 (IL8) Biomarker Activity (AID 2284261). Particulars: primary human lung fibroblasts. The method in brief: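 IL-8 quantified by ELISA after 24 h compound exposure of primary human lung fibroblasts. SRB staining of parallel cultures flagged cytotoxicity; DMSO served as baseline.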

Read-out in assay [12]: Decorin, DCN (gene 1634)
Nature of the assay: BSK_MyoF_Decorin: BioMAP Diversity Plus: MyoF Assay for Decorin Biomarker Activity (AID 2284265). Particulars: primary human lung fibroblasts. The method in brief:
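Decorin protein was quantified by ELISA 24 h after chemical addition to primary human lung fibroblasts and analysed as increase over DMSO. Cytotoxicity was tracked in parallel cultures by SRB total-protein staining read at 560 nm.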

Assay [13] can be described thus: BSK_MyoF_SRB: Viability Assessment in the BioMAP Diversity Plus: MyoF Assay (AID 2284267).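 Note: total protein by SRB absorbance in parallel cultures as cytotoxicity measure; cells assessed 24 h after compound addition.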 Particulars: primary human lung fibroblasts. The method in brief:
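Cytotoxicity in primary human lung fibroblasts is gauged by SRB total-protein staining 24 h after dosing, with DMSO as the negative control.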

In assay [14] the target is Retinoic acid receptor alpha (Homo sapiens) (UniProt P10276). Nature of the assay: ATG_RARa_TRANS: Attagene TRANS-FACTORIAL HepG2 Assay for human Retinoic Acid Receptor alpha (RARa) (AID 2283005; active = hit-call score of the fitted dose curve at least 0.9, where 1 is the maximum). The method in brief:
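Reporter transcripts, measured by RT-PCR with fluorescent labeling and capillary electrophoresis after 24 h dosing, reflect activity of an exogenous human RARa–GAL4 fusion in transiently transfected HepG2. Fitted for increase relative to DMSO.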

Assay [15] addresses human Retinoic Acid Receptor gamma (RARg), RARG (gene 5916) (UniProt P13631). The assay can be described thus: ATG_RARg_TRANS: Attagene TRANS-FACTORIAL HepG2 Assay for human Retinoic Acid Receptor gamma (RARg) (AID 2283009; active = hit-call score of the fitted dose curve at least 0.9, where 1 is the maximum). The method in brief:
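HepG2, RARg-GAL4 TRANS system, 24 h exposure; reporter mRNA by RT-PCR + CE fluorescence; increase over DMSO.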

For assay [16], the target named is Bile acid receptor (Homo sapiens) (UniProt Q96RI1). The assay can be described thus: OT_FXR_FXRSRC1_1440: Odyssey Thera (OT) 24-hour HEK293T Protein-Complementation Assay for Farnesoid X receptor/SRC-1 Co-activator (AID 2283384; active = hit-call score of the fitted dose curve at least 0.9, where 1 is the maximum). The method in brief:
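Cell-based binding reporter: interaction of FXR with SRC-1 brings reporter fragments together, giving a fluorescence signal read 24 h after dosing of HEK293T cells.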

In assay [17] the target is Androgen receptor (Homo sapiens) (UniProt P10275). Nature of the assay: ATG_AR_TRANS: Attagene TRANS-FACTORIAL HepG2 Assay for human Androgen Receptor (AR) (AID 2282973; active = hit-call score of the fitted dose curve at least 0.9, where 1 is the maximum). Particulars: HepG2 Attagene TRANS-FACTORIAL AR reporter transcription. The method in brief: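 Transcriptional activity of an exogenous AR–Gal4 fusion read as GAL4-UAS reporter transcript levels in transfected human HepG2 cells after 24 h dosing. Detection via RT-PCR, 6-FAM labelling, HpaI digest and capillary electrophoresis; increase over DMSO baseline.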
Sequence of Androgen receptor (Homo sapiens) (P10275 whole entry, looked up, the tested form may be a part): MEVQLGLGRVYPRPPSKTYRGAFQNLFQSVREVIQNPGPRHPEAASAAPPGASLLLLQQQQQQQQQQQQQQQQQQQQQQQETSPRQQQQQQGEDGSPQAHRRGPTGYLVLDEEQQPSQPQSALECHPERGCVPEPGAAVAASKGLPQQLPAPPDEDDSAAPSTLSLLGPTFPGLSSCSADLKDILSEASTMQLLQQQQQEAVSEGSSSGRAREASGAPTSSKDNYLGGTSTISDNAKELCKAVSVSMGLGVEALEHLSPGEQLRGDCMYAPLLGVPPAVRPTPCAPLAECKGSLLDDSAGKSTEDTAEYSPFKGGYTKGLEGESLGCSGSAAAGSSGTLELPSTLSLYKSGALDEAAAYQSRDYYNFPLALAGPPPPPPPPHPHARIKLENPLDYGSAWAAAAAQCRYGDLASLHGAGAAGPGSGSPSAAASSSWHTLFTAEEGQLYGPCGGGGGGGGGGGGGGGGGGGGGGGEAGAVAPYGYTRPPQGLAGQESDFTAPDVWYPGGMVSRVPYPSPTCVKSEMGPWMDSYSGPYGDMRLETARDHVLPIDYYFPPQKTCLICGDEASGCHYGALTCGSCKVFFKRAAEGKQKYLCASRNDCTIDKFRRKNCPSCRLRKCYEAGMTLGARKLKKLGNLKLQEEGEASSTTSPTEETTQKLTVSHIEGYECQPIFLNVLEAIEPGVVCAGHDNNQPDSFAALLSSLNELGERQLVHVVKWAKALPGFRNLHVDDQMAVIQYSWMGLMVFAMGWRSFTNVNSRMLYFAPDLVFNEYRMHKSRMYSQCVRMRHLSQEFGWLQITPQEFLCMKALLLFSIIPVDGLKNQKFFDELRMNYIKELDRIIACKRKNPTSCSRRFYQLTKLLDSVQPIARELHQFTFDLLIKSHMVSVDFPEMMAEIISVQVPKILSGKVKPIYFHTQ

Assay [18] concerns the target human Retinoic Acid Receptor beta (RARb), RARB (gene 5915) (UniProt P10826). The assay can be described thus: ATG_RARb_TRANS: Attagene TRANS-FACTORIAL HepG2 Assay for human Retinoic Acid Receptor beta (AID 2283004; active = hit-call score of the fitted dose curve at least 0.9, where 1 is the maximum). The method in brief: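 Induction of reporter mRNA from a chimeric RARb-Gal4 construct was measured by RT-PCR, FAM labelling, HpaI digestion and capillary electrophoresis. Measurements followed 24 h compound treatment of transiently transfected human HepG2 liver cells, with DMSO as baseline.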

The target in assay [19] is rat Thyrotropin Releasing Hormone Receptor (TRH), Trhr (gene 25570) (UniProt Q01717). Nature of the assay: NVS_GPCR_rTRH: NovaScreen (NVS) G Protein-Coupled Receptor Assay for rat Thyrotropin Releasing Hormone Receptor (TRH) (AID 2283329; active = hit-call score of the fitted dose curve at least 0.9, where 1 is the maximum;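 note: hit means lower bound tracer signal versus DMSO baseline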). The method in brief: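 Rat forebrain membrane prep, radioligand displacement, filter scintillation readout at 4 h. Single conc 25 uM, duplicate; actives retested as concentration series. DMSO = negative control/baseline.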
Sequence of rat Thyrotropin Releasing Hormone Receptor (TRH), Trhr (gene 25570) (Q01717 whole entry, looked up): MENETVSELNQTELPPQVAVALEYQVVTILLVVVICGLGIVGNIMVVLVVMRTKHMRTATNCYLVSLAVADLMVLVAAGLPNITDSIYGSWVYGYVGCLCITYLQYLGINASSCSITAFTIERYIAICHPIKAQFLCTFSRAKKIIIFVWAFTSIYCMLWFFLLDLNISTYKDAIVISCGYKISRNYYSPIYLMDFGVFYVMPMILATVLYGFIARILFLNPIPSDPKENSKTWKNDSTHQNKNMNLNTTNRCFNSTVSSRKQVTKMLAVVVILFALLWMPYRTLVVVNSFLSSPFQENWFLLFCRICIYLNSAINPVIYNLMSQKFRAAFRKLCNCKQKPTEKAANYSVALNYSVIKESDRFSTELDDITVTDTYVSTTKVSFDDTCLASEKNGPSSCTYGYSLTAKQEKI

A short description of assay [20]: CEETOX_H295R_MTT_cell_viability: Viability Assessment in the CeeTox HT-H295R MTT Assay (AID 2283718).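 For AC50: curve fitted both ways so AC50 may mark viability loss or gain.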 The method in brief:
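MTT reduction (0.5 mg/ml, 4 h at 37 C; absorbance at 570 and 650 nm) gave viability as background-corrected percent change versus controls. H295R cells had 48 h forskolin (10 uM) prestimulation, then 48 h chemical exposure at 0.1% DMSO.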

Several values for one entry are separate records, joined by “and”; a condition that tells them apart may be missing. Identical values can stand only once. Records with an inconclusive call do not appear. Activity calls are given as the source filed them. Rule for the calls, unless noted: active = hit-call score of the fitted dose curve at least 0.9, where 1 is the maximum; inactive = score below 0.9.

Sequence of Retinoic acid receptor alpha (Homo sapiens) (P10276 whole entry, looked up, the tested form may be a part): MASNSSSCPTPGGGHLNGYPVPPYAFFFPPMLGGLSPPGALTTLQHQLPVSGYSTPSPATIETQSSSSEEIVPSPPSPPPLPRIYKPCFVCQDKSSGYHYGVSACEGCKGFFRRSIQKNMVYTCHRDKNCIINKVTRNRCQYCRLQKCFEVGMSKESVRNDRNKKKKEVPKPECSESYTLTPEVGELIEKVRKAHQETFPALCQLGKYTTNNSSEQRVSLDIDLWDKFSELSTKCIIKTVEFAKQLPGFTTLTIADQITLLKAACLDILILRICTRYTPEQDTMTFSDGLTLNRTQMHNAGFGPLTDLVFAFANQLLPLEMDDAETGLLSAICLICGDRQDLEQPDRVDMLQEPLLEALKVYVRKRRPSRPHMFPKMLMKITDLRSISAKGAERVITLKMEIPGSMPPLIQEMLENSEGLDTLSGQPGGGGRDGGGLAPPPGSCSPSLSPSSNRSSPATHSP
Sequence of Tumor necrosis factor (Homo sapiens) (P01375 whole entry, looked up): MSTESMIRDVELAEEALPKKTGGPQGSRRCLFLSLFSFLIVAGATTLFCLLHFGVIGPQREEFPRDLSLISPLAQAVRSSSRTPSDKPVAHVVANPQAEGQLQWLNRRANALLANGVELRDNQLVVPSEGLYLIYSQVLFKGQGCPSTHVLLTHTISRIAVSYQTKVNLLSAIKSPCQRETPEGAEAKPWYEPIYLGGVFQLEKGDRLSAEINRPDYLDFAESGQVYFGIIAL
Sequence of Bile acid receptor (Homo sapiens) (Q96RI1 whole entry, looked up, the tested form may be a part): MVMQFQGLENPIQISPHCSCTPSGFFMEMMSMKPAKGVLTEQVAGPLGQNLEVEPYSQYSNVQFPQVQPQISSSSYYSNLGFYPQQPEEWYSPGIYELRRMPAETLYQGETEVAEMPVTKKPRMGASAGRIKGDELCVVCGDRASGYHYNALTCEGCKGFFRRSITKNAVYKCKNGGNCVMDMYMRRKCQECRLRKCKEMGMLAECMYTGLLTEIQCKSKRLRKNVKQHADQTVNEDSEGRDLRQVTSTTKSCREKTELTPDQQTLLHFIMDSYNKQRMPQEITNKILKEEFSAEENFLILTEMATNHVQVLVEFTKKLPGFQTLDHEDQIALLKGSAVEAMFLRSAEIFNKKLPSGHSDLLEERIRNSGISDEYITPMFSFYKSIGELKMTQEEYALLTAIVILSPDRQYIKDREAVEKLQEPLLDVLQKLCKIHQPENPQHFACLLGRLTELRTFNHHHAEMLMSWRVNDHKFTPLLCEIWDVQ
Sequence of human Retinoic Acid Receptor gamma (RARg), RARG (gene 5916) (P13631 whole entry, looked up, the tested form may be a part): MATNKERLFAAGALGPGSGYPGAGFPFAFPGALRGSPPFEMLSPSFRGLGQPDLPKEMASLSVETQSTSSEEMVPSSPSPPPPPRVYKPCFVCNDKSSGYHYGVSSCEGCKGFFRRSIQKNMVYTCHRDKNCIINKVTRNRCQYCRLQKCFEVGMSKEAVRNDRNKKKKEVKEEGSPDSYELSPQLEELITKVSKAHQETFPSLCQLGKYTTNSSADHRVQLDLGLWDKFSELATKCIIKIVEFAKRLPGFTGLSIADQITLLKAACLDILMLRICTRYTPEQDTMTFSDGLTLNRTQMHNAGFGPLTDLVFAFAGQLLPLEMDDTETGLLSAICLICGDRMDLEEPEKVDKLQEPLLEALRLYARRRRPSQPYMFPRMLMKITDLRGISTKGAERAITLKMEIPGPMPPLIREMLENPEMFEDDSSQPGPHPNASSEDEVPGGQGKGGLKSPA
Sequence of human Retinoic Acid Receptor beta (RARb), RARB (gene 5915) (P10826 whole entry, looked up, the tested form may be a part): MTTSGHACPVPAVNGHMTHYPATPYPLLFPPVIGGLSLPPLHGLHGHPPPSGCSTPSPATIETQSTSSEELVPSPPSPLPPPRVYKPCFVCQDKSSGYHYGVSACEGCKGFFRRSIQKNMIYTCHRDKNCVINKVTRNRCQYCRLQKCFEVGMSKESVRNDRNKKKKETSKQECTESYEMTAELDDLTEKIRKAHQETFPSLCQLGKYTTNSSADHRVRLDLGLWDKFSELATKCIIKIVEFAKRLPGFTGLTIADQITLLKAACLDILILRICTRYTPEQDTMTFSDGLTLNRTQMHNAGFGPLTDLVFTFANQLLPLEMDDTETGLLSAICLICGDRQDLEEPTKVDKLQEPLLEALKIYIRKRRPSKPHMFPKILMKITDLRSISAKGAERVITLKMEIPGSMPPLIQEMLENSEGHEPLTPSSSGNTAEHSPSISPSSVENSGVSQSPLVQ

On to `COCC(=O)N(c1c(C)cccc1C)N1CCOC1=O`, for which the result in [1], in assay [2], in [3], in assay [4], in assay [5] and in assay [6] was inactive. Further, the outcome in assay [7], in assay [8], in [9], in [10], in assay [11] and in assay [12] was inactive. Further, the outcome in assay [13] was inactive.
As to `O=C(NCNC(=O)NC1C(=O)NC(=O)N1CO)NC1C(=O)NC(=O)N1CO` (stereo not drawn), the outcome in assay [14], in assay [15] and in [16] was inactive.
Take `C=C(Cl)Cl`: the outcome in [17], in assay [18], in assay [14] and in [15] was inactive.
Turning to `CCCCCCCCCCCCCCCC[N+](C)(C)C`, in assay [19], the compound was classed as inactive.
Regarding `N#CCCCl`, the compound was classed as inactive in assay [14].
For orientation: AC50 means the concentration at which the activity in the assay is half-maximal. Take `CC(Cc1ccc(C(C)(C)C)cc1)CN1C[C@@H](C)O[C@@H](C)C1` (stereo partly drawn): the half-maximal activity concentration (AC50) in assay [20] is 65.8 µM (active).
Regarding `Cc1ccc(OP(=O)(Oc2ccc(C)cc2)Oc2ccc(C)cc2)cc1` (tested in a mixture with another compound), the call in assay [19], in assay [20], in assay [3], in assay [4], in assay [5] and in [9] was inactive. For the same compound, the result in assay [10], in assay [12] and in [13] was inactive. Besides, the AC50 in assay [1] was 5.41 µM (active); in assay [2], 13.5 µM (active); in assay [6], 24.6 µM (active); in [7], 26.4 µM (active); in assay [8] it was 20 µM (active); in assay [11] it was 10.2 µM (active).
For the compound `O=C1Nc2ccc(Cl)cc2C(c2ccccc2)=NC1O` (stereo not drawn), in assay [16], the outcome was inactive.
On to `CC1(C)[C@H](C(=O)O[C@H](C#N)c2cccc(Oc3ccccc3)c2)[C@@H]1C=C(Br)Br`, for which the result in assay [1], in assay [3], in assay [4], in assay [5], in assay [7] and in assay [9] was inactive. Moreover, the result in assay [10], in [11], in assay [12] and in assay [13] was inactive. Also, the AC50 in assay [2] was 23.2 µM (active) and 29.8 µM (active); in assay [6] it was 28.7 µM (active) and 20 µM (active); in [8], 29.1 µM (active) and 20 µM (active).
Consider `CCC(C)c1cc([N+](=O)[O-])cc([N+](=O)[O-])c1OC(=O)C=C(C)C` (stereo not drawn), for which the AC50 in assay [1] is 20 µM (active); in [2], 20 µM (active); in [3], 30.8 µM (active); in assay [4], 3.66 µM (active); in assay [5], 5.36 µM (active); in [6] it was 29.3 µM (active). The AC50 in assay [7] is 5.45 µM (active); in assay [8] it was 30.9 µM (active); in assay [9] it was 32.6 µM (active); in [10], 11.6 µM (active); in assay [11], 36.9 µM (active); in [12] it was 20 µM (active). Also, in assay [13], the AC50 is 20.8 µM (active).
Regarding `O=c1c2ccccc2c(=O)c2c1cc(Cl)c1[nH]c3c([nH]c12)c(Cl)cc1c(=O)c2ccccc2c(=O)c13`, the result in assay [1], in [2], in [3], in assay [4], in assay [5] and in assay [6] was inactive. Besides, the outcome in assay [7], in assay [8], in assay [9], in assay [10], in [11] and in assay [12] was inactive. Besides, the result in [13] was inactive.
